Assay results published in PubChem BioAssay (NCI).
The panel holds about 79,000 compounds, 15% with a hit somewhere; the sample as a whole holds those more often. A number with no mark means an inactive call. The source made the active and inactive calls. Rule as the data show it: active = growth inhibition above about 70%; inactive = the rest.

What was measured:
[1] = NCI Yeast Anticancer Drug Screen. Data for the rad50 strain (AID 155);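 also: 0% = growth of vehicle-only cultures of the same strain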; conditions: S. cerevisiae rad50 strain growth inhibition; at 50.0 µM; hits give high values
Method in brief: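 Relative growth inhibition (compound vs vehicle) was measured in yeast with a defined repair-gene alteration.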

[2] = NCI Yeast Anticancer Drug Screen. Data for the mec2-1 strain (AID 157); conditions: S. cerevisiae mec2-1 strain, at 50.0 µM, hits give high values
Method in brief: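 Yeast mec2-1 mutant treated with compound. Readout: growth inhibition vs vehicle controls.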

[3] = NCI Yeast Anticancer Drug Screen. Data for the sgs1 mgt1 strain (AID 161);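 also: 0% = growth of cultures given vehicle only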; conditions: S. cerevisiae sgs1 mgt1 strain, at 50.0 µM, hits give high values
Method in brief: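 Inhibition of yeast growth, normalised to vehicle-treated controls, is reported for a strain bearing genetic alterations in DNA damage repair.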

[4] = NCI Yeast Anticancer Drug Screen. Data for the cln2 rad14 strain (AID 165);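 also: 0% = growth equal to vehicle treated cultures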; conditions: S. cerevisiae cln2 rad14 strain, at 50.0 µM, hits give high values
Method in brief: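 cln2 rad14 yeast strain; compound exposure; growth inhibition read vs vehicle controls.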

[5] = NCI Yeast Anticancer Drug Screen. Data for the bub3 strain (AID 167); conditions: S. cerevisiae bub3 mutant strain, at 50.0 µM, hits give high values
Method in brief: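 Screening used yeast with an engineered genetic alteration affecting cell cycle control. Compound-exposed cultures were compared with vehicle cultures, and reduced growth was taken as inhibition.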

[6] = NCI Yeast Anticancer Drug Screen. Data for the mlh1 rad18 strain (AID 175); conditions: S. cerevisiae mlh1 rad18 strain growth inhibition; at 50.0 µM; hits give high values
Method in brief: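 Yeast w/ defined DNA-repair lesions; compound exposure; growth vs vehicle controls → % inhibition.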

| SMILES | growth inhibition [1] | growth inhibition [2] | growth inhibition [3] | growth inhibition [4] [%] | growth inhibition [5] | growth inhibition [6] [%] |
| --- | --- | --- | --- | --- | --- | --- |
| COC1(c2ccc(C)cc2)c2cccc3cccc(c23)C1(O)c1ccc(C)cc1 (stereo not given) | 18.6% | 15.6% | 12% | 21.6 | -4.15% | 9.9 |
| COc1ccccc1NC(=O)CCl | 17.8% | 24.9% | 24.4% | 18.8 | 28.5% | 36.2 |
| COC(=O)[C@]1(C)CCC[C@]2(C)c3ccc(C(C)=O)cc3C(=O)C[C@@H]12 | -1.5% | -10.8% | 9.5% | -31.6 | -8.5% | -15.1 |
| COc1cc(C)cc2c(-c3c(OC(C)=O)cc(OC(C)=O)c4c3C[C@H](C)N(C(C)=O)[C@H]4C)cc(-c3cc(-c4c(OC(C)=O)cc(OC(C)=O)c5c4C[C@H](C)N(C(C)=O)[C@H]5C)c4cc(C)cc(OC)c4c3O)c(O)c12 | 41% | 31.5% | 34.5% | 7.65 | -44% | 16.4 |
| Nc1c(Cl)ncnc1Cl | -13.8% | 8.3% | -16.4% | -0.65 | 19.7% | -39.7 |
| O=C(O)c1cc(C2CCCC2)nc2ccccc12 | 4.6% | 17% | -5.25% | -6 | -13.2% | 6.85 |
| C#CC(O)C(CC)CCCC (stereo not given) | -11.1% | -46.5% | -14.7% | -10.4 | -12.8% | 13.8 |
| COC(=O)C(Cc1ccccc1)NC(=O)C(CCC(=O)OCc1ccccc1)NC(=O)OC(C)(C)C (stereo not given) | 30.9% | 8.55% | 19.8% | 19.9 | 31.4% | 22 |
| N#Cc1nn(CCCl)c(=O)c2ccccc12 | 28.7% | 17.9% | 10% | 12.2 | 12.2% | 15.4 |
| CC1=CC(=O)/C(=C/n2c(=S)[nH]c3ccc([N+](=O)[O-])cc32)C(=O)O1 | 2.1% | -44.7% | -9.5% | 6.85 | 6.6% | -46.3 |
| CCN(CC)CCN1C(=O)N(CCN(CC)CC)C(=O)C(CC)(CC)C1=O | 13.9% | -2.15% | 12.5% | 22.9 | -1.65% | 34.1 |
| CC(=O)SCC(C)CCl (stereo not given) | -12.4% | -47.6% | -30.9% | -3.15 | -17.7% | -25.4 |
| COc1cc(C(C)=O)cc(OCc2ccccc2)c1OC | -2.85% | 15.7% | 18.2% | -13.1 | 15.4% | 7.25 |
| Cc1nc(N)nc(-c2ccccc2)c1N=Nc1cc(Cl)cc(Cl)c1 | 5.95% | -8.3% | -3.65% | -6.45 | -5.15% | 7.45 |
| COC(=O)CCCCCNC(=O)NCCCCCC(=O)OC | 4.6% | -21% | -1.2% | 6.25 | -11.4% | 19.1 |
| COc1ccc(C(O)C(O)(c2ccccc2)c2ccc(OC)cc2)cc1 (stereo not given) | -6.05% | -4.1% | -6.3% | -19.1 | 19.9% | -11.6 |
| COC(=O)CN(c1ccc(C#N)c2ccccc12)S(=O)(=O)c1ccccc1 | 32.4% | -2.35% | 3.7% | -4.9 | 4.25% | 1.45 |
| ClCCCN1CCN(CCCCl)CC1 | 80.2% (active) | 70% (active) | 85% (active) | 62.1 | 80.5% (active) | 7.75 |
| CCOC(=O)NC(N)=O | 11.3% | -1.45% | 14.2% | -8.1 | 0.4% | 6.85 |
| N/C([S-])=N/N=c1\c(O)c(O)\c1=N/N=C(/N)[S-].[Cu+2] | -8.6% | -6.6% | -7% | -2.7 | -10.3% | -12.7 |

| SMILES | growth inhibition [1] | growth inhibition [2] | growth inhibition [3] | growth inhibition [4] [%] | growth inhibition [5] | growth inhibition [6] [%] |
| --- | --- | --- | --- | --- | --- | --- |
| O=C(OCC(O)C(O)C(O)COC(=O)c1ccccc1)c1ccccc1 (stereo not given) | -11.6% | -5.05% | -25.4% | -23.6 | -22.8% | -13.1 |
| CC(C)C1NC(=O)[C@H](C)OC(=O)[C@@H](C(C)C)NC(=O)[C@@H](C)OC(=O)C(C(C)C)NC(=O)[C@H](C)OC1=O (stereo not given in full) | -36.7% | -2.15% | -17.1% | 14.9 | 2.85% | -10.2 |
| Cc1ccc(SCCN)cc1 | 11.8% | 11.9% | -6.3% | 2.35 | -0.35% | -10.2 |
| COc1cc(/C(=C\c2ccccc2N)C(=O)O)cc(Br)c1OC | 9.35% | -8.2% | -11.2% | 4.65 | 0% | 1.65 |
| CCCCC(=O)N/N=C/c1c[nH]c2ccc(Br)cc12 | 4.3% | 6.05% | -9.1% | 0.85 | 12.9% | 0.05 |
| O=C(O)c1c(-c2ccccc2)c(=O)[nH]c2ccccc12 | -6.8% | 4.05% | -36.8% | 17.1 | 13.2% | 11.1 |
| O=c1c2[nH]cnc2n(-c2ccccc2)c(=S)n1-c1ccccc1 | 6.5% | 1.8% | -26.1% | -6.55 | -26.9% | 13.8 |
| CCCCCCCC/C=C/CCCCCCCC(=O)N(CCOC(=O)C(C)(C)C)CCOC(=O)C(C)(C)C | 37.5% | 9.5% | 25.6% | 24.2 | -2.45% | 39.2 |
| O=NNc1ccc(Oc2ccccc2)cn1 | 15.4% | -13.5% | -7.9% | -9 | -19.8% | -1.85 |
| CCN(CC)CCC(CCN(CC)CC)(COC(=O)c1ccc([N+](=O)[O-])cc1)c1ccccc1 | 19.7% | 9.1% | 20.1% | -4.15 | -0.55% | 12.6 |
| Cc1cc2nc3ccc(=[N+](C)C)cc-3sc2cc1N | -24.2% | -39.8% | -20.6% | -14.2 | -25.8% | -24.1 |
| CCCC(=O)C(N)CC(C)C (stereo not given) | -8.2% | 5.4% | 10.6% | 1.15 | 2.45% | -4.15 |
| O=C(Nc1ccc2ncccc2c1)Nc1ccc2ncccc2c1 | 12.9% | -12.8% | 4.2% | -4.85 | -10.4% | 21.4 |
| CCCC1c2c(ccc3ccccc23)Oc2ccc3ccccc3c21 | -36.1% | 2.4% | -19.6% | -2 | -13.7% | -1.35 |
| CCOC(=O)N1CCN(C(=O)OCC)C(C)C1 (stereo not given) | 4.45% | -0.7% | -8.8% | -20.1 | 6.35% | -8.6 |
| C#CCOCn1cc(C)c(=O)[nH]c1=O | 0.4% | -0.1% | 16.5% | 10.4 | 0.05% | 12.4 |
| COC(=O)C(/C(=N\NC(N)=S)C(=O)Nc1ccccc1[N+](=O)[O-])c1cnc2ccccc2n1 (stereo not given) | 5% | -14.7% | -8.55% | 2.1 | -19.1% | -18.7 |
| C=C(CCCCCCCCC)CC(=O)SCCNC(=O)CCNC(=O)C(O)C(C)(C)COP(=O)(O)OP(=O)(O)OCC1OC(n2cnc3c(N)ncnc32)C(O)C1OP(=O)(O)O (stereo not given) | -7.95% | -14.8% | 0.55% | -17 | -19.6% | 0.4 |
| CCCC(=O)Oc1ccc2ccccc2c1 | 7.65% | 23.5% | 1.8% | 14.7 | -1.5% | -33.5 |
| Nc1nc(N)nc(SCC(=O)O)n1 | 8.55% | -23.2% | 2% | 3.15 | -2.05% | 14.9 |
